Compound activity (PubChem BioAssay)
In the library only some 5.4% were active in any assay of this set; here they are far more common.
MPTP block = permeability transition pore inhibition. isolated mouse mitochondria, Ca2+ swelling absorbance, 30 min. inhibition, % at 10 µM. 360,000 tested, 1.4% active;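 active means inhibition of 50% or more, scaled per plate between neutral and stimulator controls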;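 further: 0% = DMSO wells given calcium and 100% = 1 mM EGTA wells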
Mdm2 MdmX PPI = disrupts the human Mdm2-MdmX interaction; SaOS-2 split-luciferase Mdm2/MdmX complementation, luminescence; inhibition, % at 8 µM; 330,000 tested, 3% active;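 active means inhibition of at least 50% at 8 µM in the primary screen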
CSC inhib = cancer stem cell inhibition | cancer stem cell-like cells viability, luminescence | inhibition, % at 7.5 µM | 300,000 tested, 1.1% active; in the data active means inhibition above about 75%; inconclusive means no clear call, values can overlap the other calls; tested in HMLE shEcad cells
Beta apoptosis = blocks beta cell apoptosis. INS-1E cytokine-induced death, ATP luminescence, 48 h; percent of positive-control rescue, neutral wells zero. protection from apoptosis, % (test concentration not listed). 300,000 tested, 0.8% active. AID 435005;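 active means Every replicate reaches about 75%, or at least half do and their mean reaches it too, limit read from the data; inconclusive means At least half of replicates reach the limit but their mean does not; inactive means Under half of replicates reach the limit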;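 further: 0% = cytokine-treated negative control wells and 100% = positive control rescue; higher means more ATP so stronger rescue from cytokine killing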
SKKanGAS inh = SKKanGAS growth inhibition; S. pyogenes SKKanGAS, kanamycin growth, BacTiter-Glo, 6 h; 300,000 tested, 1.3% active; inhibition, % at 7.5 µM;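 active means mean replicate score, as percent of positive control median, at least 50; inconclusive means mean below 50 but one replicate at or above 50; inactive means mean and every replicate below 50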;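 further: strain carries kanamycin resistance gene driven by streptokinase promoter and grows in 40 µg/ml kanamycin; loss of luminescence reflects streptokinase promoter inhibition or plain growth inhibition; 0% = median of DMSO wells and 100% = positive control at its reference dose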
Calb FLC = C. albicans growth modulation with fluconazole. C. albicans CaCi-2 (fluconazole-resistant clinical isolate) + fluconazole, Alamar Blue growth, 48 h. growth inhibition, % (no concentration beside the values). 300,000 tested, 0.57% active. AID 1979;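 active means growth inhibition above about 58% in most replicates, limit read from the data, passing the limit was not always enough; inconclusive means exactly half the replicates above a set limit; inactive means most replicates below a set limit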;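 further: all wells also contain fluconazole at 8 µg/ml as a sub-toxic cotreatment; 0% = median of DMSO wells and 100% = median of geldanamycin control wells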
* = called active by the depositor; ? = inconclusive; / = no result given.

SMILES	MPTP block	Mdm2 MdmX PPI	CSC inhib	Beta apoptosis	SKKanGAS inh	Calb FLC
Cn1c(=O)[nH]c(=O)c2c1nc(N/N=C/c1ccncc1)n2Cc1ccc(F)cc1	4.6	27.3	-30.0	2.7	-9.2	-1.8
COc1ccccc1N=Cc1c(C)c(C#N)c2[nH]c3ccccc3n2c1=O	13.7	26.9	7.7	-0.9	16.4	7.3
Cc1occc1C(=O)NNC(=S)NC(=O)COc1ccc(Cl)cc1Cl	1.4	7.5	/	-4.8	78.0*	-20.6
O=C(CCCCCNc1nc(=S)[nH]c2ccccc12)NCc1ccccc1Cl	/	-3.7	-0.7	20.4	1.9	-6.5
CCN1CCN(C(=O)c2ccc(CSc3ccc(C)cc3)cc2)CC1	-0.1	4.7	154.9*	-17.7	10.9	98.1*
COc1ccc(/C=C/C(=O)NC(=S)NN2CCCCC2c2cccnc2)cc1OC (configuration not stated)	0.7	34.6	-0.1	-11.5	-3.4	-2.9
Cc1ccccc1N1CCN(S(=O)(=O)c2nnc(NC(=O)c3ccco3)s2)CC1	3.5	20.1	33.6	2.5	50.6*	3.7
Cc1cccc2sc(NC(=O)C3c4ccccc4Oc4ccccc43)nc12	8.2	35.5	126.0*	46.2	29.9	-1.5
Cc1nn(Cc2cccc(F)c2)c(C)c1NC(=O)c1ccc(COc2ccccc2Cl)cc1	-1.3	49.0	101.3*	16.3	33.2	-5.1
O=C(N/N=C/c1ccc2c(c1)OCO2)c1ccc(COCC(F)(F)C(F)F)cc1	1.3	11.1	82.6*	2.9	6.2	3.7
COc1ccc(N2C(N)=NC(N)=NC2(C)C)cc1	-1.1	/	-15.0	10.0	73.3*	-13.4
CCOC(=O)C1CCCN(C2CC(=O)N(c3cccc(C(F)(F)F)c3)C2=O)C1 (configuration not stated)	1.5	12.1	9.5	-1.3	-0.2	-0.1
CSCCC(NC(=O)c1ccco1)C(=O)N1CCCC(C(F)(F)F)C1 (configuration not stated)	-1.0	-13.1	-4.8	-8.1	/	/
O=C(NC1CCCc2c1cnn2-c1cc(F)cc(F)c1)c1ccccn1 (configuration not stated)	1.3	5.3	-16.3	1.7	0.5	12.4
Cc1ccsc1/C=N/NS(=O)(=O)c1ccc([N+](=O)[O-])cc1	1.5	16.4	-6.8	-3.3	0.9	101.2*
Cc1ccc2c(c1)-n1c(nc3cc(F)ccc3c1=O)C(Cc1ccccc1)NC2=O (configuration not stated)	/	4.5	-13.4	-1.0	/	/
O=C(OCc1c(Cl)cccc1Cl)c1ccncc1	0.6	7.4	4.7	-4.0	-0.6	3.6
COc1ccc2cc(CCNC(=O)c3c(-c4ccccc4Cl)noc3C)c(=O)[nH]c2c1	-1.3	-42.9	-14.3	2.3	-2.4	0.8
O=C1CC(N(CCc2ccccc2)C(=S)Nc2ccccc2)C(=O)N1c1ccc(F)cc1 (configuration not stated)	4.2	12.1	38.1	12.9	22.6	9.9
CC(C)Nc1nc(NC(C)C)nc(SCCOC(=O)Nc2ccc(Cl)cc2Cl)n1	2.8	29.7	90.3*	6.8	33.7	-8.0
O=C(CN1CCCCC1)Nc1cccc(Cl)c1	-0.7	-9.2	-9.2	-2.5	-6.5	6.2
Cc1cc(C)n(-c2ccc(NC(=O)C3CCCCN3C(=O)c3ccoc3)cc2)n1 (configuration not stated)	-2.5	10.8	-9.9	-0.2	1.2	-11.8
CCc1nnc(NS(=O)(=O)c2ccc(NCc3cc(Cl)cc(Cl)c3O)cc2)s1	-1.3	3.7	19.4	-1.5	54.3*	8.9
O=C(CSc1nnc(NC(=O)c2ccccc2[N+](=O)[O-])s1)NC1CCCC1	-0.2	-16.6	-8.8	2.0	51.5*	5.7
O=[N+]([O-])c1cccc(/C=C/c2ccc3cccc(O)c3n2)c1	2.1	-18.4	35.9	32.5	83.5*	-2.4
CCn1c(=O)cc(OCC(=O)NCCc2ccc(OC)c(OC)c2)c2ccccc21	2.8	26.5	-10.4	4.6	-7.2	-8.6
O=C(/C=C/c1ccc(F)cc1)NC(=S)NNC(=O)c1cnccn1	-2.0	49.9	52.3	70.2*	108.7*	-2.9
